Source: PubChem BioAssay (several laboratories)
Compounds with a hit are over-represented: about 3% of the library has one in this group of screens.
TRPM1 prom inh – inhibitors of MITF-driven TRPM1 promoter in melanoma cells; 0.83% of 330,000 active; inhibition, % at 12.5 µM; AID 488899; SK-MEL-5 TRPM1 promoter luciferase, 24 h;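 active = mean inhibition across replicates of 60% or more, whatever share of single replicates reaches that level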
ABHD5-PLIN5 inh – blocks binding of human ABHD5 to perilipin-5; Split G. princeps luciferase complementation, luminescence, 4 h; inhibition, % at 4 µM; 0.78% of 360,000 active; AID 602281;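 active = inhibition above the mean inhibition across every tested compound plus 3 SD, cut at about 22% in these data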
Target sequence (Q00G26 whole entry, looked up): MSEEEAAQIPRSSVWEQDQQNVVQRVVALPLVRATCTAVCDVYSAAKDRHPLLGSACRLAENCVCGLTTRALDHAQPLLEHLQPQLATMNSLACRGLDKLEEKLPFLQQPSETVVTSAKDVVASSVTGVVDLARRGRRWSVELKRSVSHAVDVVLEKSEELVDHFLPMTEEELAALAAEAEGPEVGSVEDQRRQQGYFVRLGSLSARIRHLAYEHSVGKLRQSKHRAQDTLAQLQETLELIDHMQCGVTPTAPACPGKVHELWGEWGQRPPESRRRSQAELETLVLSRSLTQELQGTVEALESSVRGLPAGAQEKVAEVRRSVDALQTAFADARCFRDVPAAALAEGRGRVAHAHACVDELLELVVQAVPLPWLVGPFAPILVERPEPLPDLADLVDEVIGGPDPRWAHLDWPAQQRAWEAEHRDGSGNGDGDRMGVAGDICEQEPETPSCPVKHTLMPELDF
Target sequence (Q8WTS1 whole entry, looked up): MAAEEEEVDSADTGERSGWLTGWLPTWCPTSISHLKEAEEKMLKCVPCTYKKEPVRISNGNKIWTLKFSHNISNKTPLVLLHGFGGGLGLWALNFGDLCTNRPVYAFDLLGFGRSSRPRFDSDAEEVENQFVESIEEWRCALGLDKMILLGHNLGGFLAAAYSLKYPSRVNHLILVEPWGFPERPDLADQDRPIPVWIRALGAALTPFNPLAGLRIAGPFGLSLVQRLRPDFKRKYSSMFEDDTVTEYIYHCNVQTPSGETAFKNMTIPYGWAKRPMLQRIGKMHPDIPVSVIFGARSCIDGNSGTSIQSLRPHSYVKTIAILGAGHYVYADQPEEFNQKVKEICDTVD
KKLEB tox – counter-screen for CF NF-kB inhibitors: cytotoxicity; KKLEB CF airway cells viability, ATPlite luminescence, overnight; hits give low values; cells stimulated with P. aeruginosa culture filtrate; activity change (cytotoxicity), % at 5 µM; 0.36% of 360,000 active; AID 602141;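 active = corrected activity change at or below -50% at 5 µM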
HIF-2a inh – inhibitors of HIF-2a; 786-0 RCC cells HIF-2a reporter, luciferase luminescence, overnight; inhibition, % at 18.8 µM; AID 624352; 0.72% of 360,000 active;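 active = inhibition of the luminescence signal of 40% or more relative to plate controls, in a single-dose primary screen at 18.75 µM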
CF NFkB inh – blocks PAF-induced NF-kB reporter in cystic fibrosis cells | KKLEB NF-kB-GFP reporter, GFP fluorescence overnight | inhibition, % at 5 µM | 0.86% of 360,000 active;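 active = at least 50% inhibition at 5 µM, scaled per plate between neutral and stimulator controls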;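 note: PAF is a Pseudomonas aeruginosa culture filtrate used as stimulus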
Peg3 promoter – Peg3 promoter activity inhibition. inhibition, % at 20 µM. AID 588405. 1.7% of 360,000 active. HeLa PEG-Prom luciferase reporter, luminescence, overnight;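 active = inhibition of at least 50% at 20 µM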
Numbers stand for hits; . = inactive; / = not tested or not shown; ! = not active in a repeat.

SMILES	TRPM1 prom inh	ABHD5-PLIN5 inh	KKLEB tox	HIF-2a inh	CF NFkB inh	Peg3 promoter
CCCn1c(NC(=O)c2cccc(S(=O)(=O)N3CCCC3)c2)nc2ccccc21	.	.	.	.	73.7	97.4
C/C(=N\N(Cc1ccccc1)c1ccccc1)c1ccncc1	.	.	-57.3	.	57.9	.
O=c1c2ccc(Cl)cc2nc(-c2cccc(C(F)(F)F)c2)n1O	.	.	.	.	.	52.1
Cc1ccc(S(=O)(=O)N2CCCC2)cc1C(=O)N1CCC(C)CC1	.	.	.	.	.	.
CC(=O)N(CN1C(=O)CCC1=O)c1ccc(Cl)c(Cl)c1	.	.	.	.	.	51
COC(=O)c1cn(C(=O)/C=C/c2ccc(OC)c(OC)c2)c2ccccc12	.	.	.	.	.	82
COc1ccccc1N(CC(=O)NCCSCc1cccc(C)c1)S(=O)(=O)c1ccccc1	.	.	.	.	.	61
COc1cc(-c2cnc3c(NC=O)cc(-c4ccsc4)cn23)cc(OC)c1OC	/	.	.	.	.	76
CCN(C(=O)COC(=O)C(c1ccccc1)c1ccccc1)c1c(N)n(Cc2ccccc2)c(=O)[nH]c1=O	/	.	.	.	.	.
CC[C@]12c3[nH]c4ccc(OC)cc4c3CCN1C(=O)C(CC(=O)NCC13CC4CC(CC(C4)C1)C3)C[C@@H]2C(=O)N1CCN(C(=O)C2CC2)CC1 (stereo partly specified)	.	.	.	.	.	.
COCC(=O)N1C[C@H]2CON(C)[C@H]2C[C@H]1c1cccc(-c2ccccc2)c1	/	.	.	.	.	.
Nc1cccc(-c2c[nH]c3ncc(-c4cccnc4)cc23)c1	.	.	.	.	79.9	.
CCCCCCCCCCCCN1[C@@H](CC(=O)O)c2cc(C(F)(F)F)ccc2S1(=O)=O	.	.	.	.	.	.
CCCNCC1C(Oc2ccc(Cl)cc2Cl)C(=O)N1c1cccc(C)c1C (stereo unspecified)	.	.	.	.	.	62
c1ccc(N2CCN(c3nc4cc5c(cc4s3)OCCO5)CC2)cc1	.	.	.	.	.	.
COc1ccc(/C=C/C(=O)NCCc2ccc(OC)c(OC)c2)cc1	.	.	.	.	.	.
Cc1oc(-c2ccc(F)cc2)cc1-c1nn2c(-c3ccoc3C)nnc2s1	.	30	.	.	.	.
CCOc1ccccc1C(=O)N(Cc1ccccc1)Cc1cc2cc3c(cc2[nH]c1=O)OCCO3	.	.	-62	.	.	61
CCCCCCCCCCCCCCCC[n+]1cccc(C(=O)N(CC)CC)c1	.	45!	-93!	46	91!	105
CCOC(=O)c1c(C)[nH]c2cc(Br)c(O)cc12	.	.	.	.	.	.
Cc1[nH]n(-c2ccccc2)c(=O)c1C(C[N+](=O)[O-])c1ccc(Br)cc1 (stereo unspecified)	83	.	.	.	.	103
Cc1cc(Cl)ccc1OCC(=O)N/N=C/c1ccncc1	.	.	.	.	.	.
Cc1ccc(-c2nc3ncccc3o2)cc1NC(=O)c1cccs1	.	.	.	.	.	.
Cc1ccc(-c2csc(NC(=O)CSc3nc4ccccc4c(=O)n3CCCN(C)C)n2)cc1	.	.	.	.	.	70
CCOc1cc(CNC2CCCC2)cc(Cl)c1OCc1ccc(F)cc1	.	.	.	.	.	91
SMILES	TRPM1 prom inh	ABHD5-PLIN5 inh	KKLEB tox	HIF-2a inh	CF NFkB inh	Peg3 promoter
Cc1cc(C(=O)COc2cccnc2[N+](=O)[O-])c(C)n1-c1ccccc1	68	.	.	74	.	73
CCN(CC)CCOC(=O)C(c1ccccc1)c1ccccc1	.	.	-91	.	.	.
Cn1nc(N)c2c(-c3ccc(Cl)cc3)c(C#N)c(N)nc21	.	.	.	.	.	.
COc1ccc(C(=O)Nc2ccc3ccccc3n2)c(OC)c1OC	.	.	-52	.	.	.
CCOC(=O)c1c(OCC)[nH]c2c1cc(O)c1ccccc12	.	.	.	.	85	.
CCOc1cc(C(=O)O/N=C(\N)c2ccccn2)cc(OCC)c1OCC	.	.	.	.	.	84
Cc1ccccc1SCC(=O)N/N=C/c1ccc(F)cc1	.	.	.	.	.	.
CN(Cc1ccco1)c1ncnc2ccc(-c3ccccc3Cl)cc12	.	.	.	.	.	.
COc1ccc(-c2nnc3sc(-c4ccco4)nn23)cc1OC	.	.	.	.	.	.
CC(C)C(Cl)=NOC(=O)Nc1ccc(F)cc1	.	.	.	.	.	55.0
O=[N+]([O-])c1ccc(/C=N/NC(=S)Nc2ccccc2)o1	.	.	.	.	.	.
O=C(Cc1ccccc1)NNC(=O)Nc1cccc(Cl)c1	.	.	.	.	.	.
COc1ccc(-c2ccc(-c3cc(=O)oc4cc(OC)c(OC)c(OC)c34)cc2)cc1F	.	.	.	.	.	.
C=CCNc1nc(-c2ccccn2)nnc1-c1ccccc1	78.3	.	.	.	.	.
CCC(=O)c1ccc(OCC(=O)OC(C)C(=O)NCc2ccc3c(c2)OCO3)cc1 (stereo unspecified)	.	.	.	.	.	.
CCOc1cc2[nH]c(=S)n(CCc3ccc(OC)c(OC)c3)c(=O)c2cc1OCC	.	.	.	.	.	64.0
CCCC12CN3CC(C)(CN(C1)C3c1ccco1)C2=O (stereo unspecified)	.	.	.	.	.	.
COc1ccc(C)cc1Nc1nc(N)c2cc(OC)c(OC)cc2n1	73.8	.	.	.	.	84.2
CC1=CC(C)(C)N2C(=O)C(=O)c3cc(OC(=O)c4ccco4)cc1c32	.	.	.	.	64	.
CCN(C[C@H]1N[C@@](CC)(C(=O)OC)[C@H]2C(=O)N(Cc3ccccc3)C(=O)[C@@H]12)C(=O)c1ccc(C(C)(C)C)cc1	.	.	-58.5	.	85.4	61.9
C/C(=N\NC(=O)C(C)Oc1ccc([N+](=O)[O-])cc1)c1ccccn1 (stereo unspecified)	83	.	.	.	.	.
CCN(CC)S(=O)(=O)c1ccc(N/N=C/c2cc(OC)c(OC)cc2OC)nc1	.	.	.	.	.	.
CCNc1cc(N2CCCC2)ccc1[N+](=O)[O-]	.	.	.	.	.	.
OC1CCCN(Cc2cccc3ccccc23)C1 (stereo unspecified)	.	.	.	.	.	.
Cc1ccc(C)c(NC(=O)C(Sc2ncnc3ccccc23)c2ccccc2)c1 (stereo unspecified)	.	.	.	.	.	59
CN(C)CC1CCC/C(=C\c2ccc(OC(=O)/C=C/c3ccc(Cl)c(Cl)c3)cc2)C1=O (stereo unspecified)	.	.	.	.	.	94.6
CC(C)(C)c1nnc(N/N=C/c2cc(Br)ccc2O)n(N)c1=O	68	.	.	.	.	73
